Values joined by “and” are separate entries in the source; they are usually repeats but may differ in a detail not shown here. Identical values can stand only once. More than one record can exist for a structure, and the calls need not agree. Active and inactive are the calls of the source. How the source made its calls: active means hit-call score of the fitted dose curve at least 0.9, where 1 is the maximum; inactive means score below 0.9.
How the values were obtained:
[1] = read-out: C-C motif chemokine 2 (Homo sapiens) (UniProt P13500); assay: BSK_KF3CT_MCP1: BioMAP Diversity Plus: KF3CT Assay for Monocyte Chemoattractant Protein 1 (MCP1/CCL2) Biomarker Activity (AID 2283073); details: primary human keratinocytes with fibroblasts; actives raise or lower the signal
Outline: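 KF3CT skin co-culture (keratinocytes/foreskin fibroblasts), 24 h post-dose; MCP-1 by ELISA; gain/loss of signal fit bidirectionally vs DMSO baseline.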

[2] = read-out: Matrix Metallopeptidase 9 (MMP9), MMP9 (gene 4318); assay: BSK_KF3CT_MMP9: BioMAP Diversity Plus: KF3CT Assay for Matrix Metallopeptidase 9 (MMP9) Biomarker Activity (AID 2283074); details: primary human keratinocytes with fibroblasts; actives raise or lower the signal;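 on AC50: MMP9 protein level quantified by ELISA in the co-culture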
Outline: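 Human keratinocyte and foreskin fibroblast co-culture exposed to chemicals for 24 h; MMP9 biomarker measured by ELISA, bidirectional fitting relative to DMSO; cytotoxicity tracked by SRB total protein staining in parallel cultures.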

[3] = read-out: urokinase plasminogen activator (uPA), PLAU (gene 5328); assay: BSK_KF3CT_uPA: BioMAP Diversity Plus: KF3CT Assay for urokinase plasminogen activator (uPA) Biomarker Activity (AID 2283075); details: primary human keratinocytes with fibroblasts; actives raise or lower the signal
Outline: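 Primary human keratinocyte/foreskin fibroblast co-culture exposed to chemical; uPA measured by ELISA at 24 h. Bidirectional fit versus DMSO, with parallel SRB total-protein staining for cytotoxicity.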

CD40, CD40 (gene 958) [4] = assay: BSK_LPS_CD40: BioMAP Diversity Plus: LPS Assay for CD40 Biomarker Activity (AID 2283076); details: primary human HUVEC with PBMC; actives raise or lower the signal
Outline: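 ELISA readout of CD40 in HUVEC/PBMC co-culture (BSK_LPS system), 24 h post-dosing; bidirectional curve fit, DMSO baseline; parallel SRB total-protein staining for cytotoxicity.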

[5] = read-out: E-selectin (Homo sapiens) (UniProt P16581); assay: BSK_LPS_Eselectin: BioMAP Diversity Plus: LPS Assay for Eselectin Biomarker Activity (AID 2283077); details: primary human HUVEC with PBMC; actives raise or lower the signal
Outline: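 ELISA readout of E-selectin, 24 h post-dose, HUVEC + PBMC co-culture (LPS system). Gain or loss of signal vs DMSO baseline, bidirectional fit.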

[6] = read-out: Interleukin-8 (IL8), CXCL8 (gene 3576); assay: BSK_LPS_IL8: BioMAP Diversity Plus: LPS Assay for Interleukin-8 (IL8) Biomarker Activity (AID 2283078); details: primary human HUVEC with PBMC; actives raise or lower the signal
Outline: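 HUVEC + PBMC co-culture, LPS-activated; test chemicals dosed, IL-8 read by ELISA at 24 h. Bidirectional curve fit vs DMSO baseline (gain or loss of signal).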

[7] = BSK_LPS_SRB: Viability Assessment in the BioMAP Diversity Plus: LPS Assay (AID 2283079); details: primary human HUVEC with PBMC;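 further: total protein by sulforhodamine B absorbance as a cytotoxicity measure; measured one day after compound addition; fitted in both directions against DMSO so loss or gain of signal counts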
Outline: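 HUVEC + PBMC co-culture, LPS-stimulated; compound 24 h. 10% TCA fix, 0.1% SRB stain, A560. Bidirectional fit vs DMSO.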

[8] = read-out: Interleukin-1 alpha (IL1a), IL1A (gene 3552); assay: BSK_LPS_IL1a: BioMAP Diversity Plus: LPS Assay for Interleukin-1 alpha (IL1a) Biomarker Activity (AID 2283080); details: primary human HUVEC with PBMC; actives raise or lower the signal
Outline: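 HUVEC/PBMC co-culture, LPS system; 24 h after dosing; IL-1a by ELISA; gain or loss of signal fitted bidirectionally vs DMSO baseline.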

[9] = read-out: Monocyte Chemoattractant Protein-1 (MCP1), CCL2 (gene 6347); assay: BSK_LPS_MCP1: BioMAP Diversity Plus: LPS Assay for Monocyte Chemoattractant Protein-1 (MCP1) Biomarker Activity (AID 2283081); details: primary human HUVEC with PBMC; actives raise or lower the signal;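 on AC50: secreted MCP-1 protein quantified by ELISA in culture supernatant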
Outline: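 ELISA read-out of MCP-1 after 24 h chemical dosing of a human umbilical vein endothelial cell/peripheral blood mononuclear cell co-culture stimulated with LPS. Gain or loss of signal fitted relative to DMSO controls.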

[10] = BSK_LPS_PGE2: BioMAP Diversity Plus: LPS Assay for Prostaglandin E2 (PGE2) Biomarker Activity (AID 2283082); details: primary human HUVEC with PBMC; actives raise or lower the signal;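 on AC50: secreted prostaglandin E2 measured by ELISA in LPS-stimulated co-culture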
Outline: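 Endpoint derived from bidirectional curve fitting versus DMSO of ELISA-measured PGE2 in LPS-stimulated human primary vascular co-culture (HUVEC with PBMC) harvested at 24 h.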

[11] = read-out: Macrophage colony-stimulating factor (MCSF), CSF1 (gene 1435); assay: BSK_LPS_MCSF: BioMAP Diversity Plus: LPS Assay for Macrophage colony-stimulating factor (MCSF) Biomarker Activity (AID 2283083); details: primary human HUVEC with PBMC; actives raise or lower the signal
Outline: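 HUVEC + PBMC co-culture (human primary), 24 h post-dose; M-CSF by ELISA; gain/loss of signal fitted bidirectionally vs DMSO baseline.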

[12] = read-out: Tissue Factor, F3 (gene 2152); assay: BSK_LPS_TissueFactor: BioMAP Diversity Plus: LPS Assay for Tissue Factor Biomarker Activity (AID 2283084); details: primary human HUVEC with PBMC; actives raise or lower the signal
Outline: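 HUVEC/PBMC co-culture, LPS-activated; CD142 ELISA read 24 h post-dose; bidirectional curve fit vs DMSO negative control.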

[13] = read-out: Tumor necrosis factor (Homo sapiens) (UniProt P01375); assay: BSK_LPS_TNFa: BioMAP Diversity Plus: LPS Assay for Tumour Necrosis Factor alpha (TNFa) Biomarker Activity (AID 2283085); details: primary human HUVEC with PBMC; actives raise or lower the signal
Outline: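 Primary human vascular co-culture of HUVEC and PBMC; TNFa ELISA 24 h after treatment, analysed as increase or decrease relative to DMSO control.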

[14] = read-out: Vascular cell adhesion molecule 1 (VCAM1), VCAM1 (gene 7412); assay: BSK_LPS_VCAM1: BioMAP Diversity Plus: LPS Assay for Vascular cell adhesion molecule 1 (VCAM1) Biomarker Activity (AID 2283086); details: primary human HUVEC with PBMC; actives raise or lower the signal
Outline: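 Primary human vascular co-culture (umbilical vein endothelium plus PBMC) stimulated with LPS received chemical; 24 h later VCAM-1 was read by ELISA. Overt cytotoxicity was assessed by sulforhodamine B staining of parallel cultures at the same time point.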

CD38, CD38 (gene 952) = assay: BSK_SAg_CD38: BioMAP Diversity Plus: SAg Assay for CD38 Biomarker Activity (AID 2283087); details: primary human HUVEC with PBMC; actives raise or lower the signal
Outline: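 Fluorescence ELISA of cell-surface CD38 served as the read-out, with either increase or decrease fitted against DMSO controls. Cells were a human umbilical vein endothelium plus PBMC co-culture under SEB/TSST-1 stimulation, measured 24 h after dosing.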

CD40, CD40 (gene 958) [15] = assay: BSK_SAg_CD40: BioMAP Diversity Plus: SAg Assay for CD40 Biomarker Activity (AID 2283088); details: primary human HUVEC with PBMC; actives raise or lower the signal
Outline: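 HUVEC/PBMC co-culture, 24 h post-dose; CD40 by ELISA, fluorescence intensity; bidirectional fit vs DMSO negative control.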

CD69, CD69 (gene 969) = assay: BSK_SAg_CD69: BioMAP Diversity Plus: SAg Assay for CD69 Biomarker Activity (AID 2283089); details: primary human HUVEC with PBMC; actives raise or lower the signal;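 on AC50: cell surface CD69 protein quantified by ELISA with fluorescence detection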
Outline: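 ELISA, fluorescence read-out: CD69 on human umbilical vein endothelial cell + PBMC co-culture, 24 h post-dosing. Gain or loss of signal fitted bidirectionally against DMSO baseline.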

[16] = read-out: Monocyte Chemoattractant Protein-1 (MCP1), CCL2 (gene 6347); assay: BSK_SAg_MCP1: BioMAP Diversity Plus: SAg Assay for Monocyte Chemoattractant Protein-1 (MCP1) Biomarker Activity (AID 2283090); details: primary human HUVEC with PBMC; actives raise or lower the signal
Outline: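 MCP-1 levels in the endothelial–PBMC SAg co-culture were quantified by ELISA at 24 h post-dosing; both increases and decreases versus DMSO scored. Cytotoxicity monitored by SRB total protein in parallel cultures.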

[17] = read-out: E-selectin (Homo sapiens) (UniProt P16581); assay: BSK_SAg_Eselectin: BioMAP Diversity Plus: SAg Assay for Eselectin Biomarker Activity (AID 2283091); details: primary human HUVEC with PBMC; actives raise or lower the signal
Outline: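 E-selectin ELISA readout at 24 h post-dosing in human umbilical vein endothelial cell/PBMC co-culture; gain or loss of signal fitted relative to DMSO baseline.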

[18] = read-out: Monokine induced gamma interferon (MIG), CXCL9 (gene 4283); assay: BSK_SAg_MIG: BioMAP Diversity Plus: SAg Assay for Monokine induced gamma interferon (MIG) Biomarker Activity (AID 2283092); details: primary human HUVEC with PBMC; actives raise or lower the signal
Outline: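 ELISA readout of MIG/CXCL9; primary human umbilical vein endothelial cells co-cultured with peripheral blood mononuclear cells; 24 h post-dose; gain/loss fit vs DMSO baseline.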

Measured: AC50

E-selectin (Homo sapiens), sequence (P16581 whole entry, looked up): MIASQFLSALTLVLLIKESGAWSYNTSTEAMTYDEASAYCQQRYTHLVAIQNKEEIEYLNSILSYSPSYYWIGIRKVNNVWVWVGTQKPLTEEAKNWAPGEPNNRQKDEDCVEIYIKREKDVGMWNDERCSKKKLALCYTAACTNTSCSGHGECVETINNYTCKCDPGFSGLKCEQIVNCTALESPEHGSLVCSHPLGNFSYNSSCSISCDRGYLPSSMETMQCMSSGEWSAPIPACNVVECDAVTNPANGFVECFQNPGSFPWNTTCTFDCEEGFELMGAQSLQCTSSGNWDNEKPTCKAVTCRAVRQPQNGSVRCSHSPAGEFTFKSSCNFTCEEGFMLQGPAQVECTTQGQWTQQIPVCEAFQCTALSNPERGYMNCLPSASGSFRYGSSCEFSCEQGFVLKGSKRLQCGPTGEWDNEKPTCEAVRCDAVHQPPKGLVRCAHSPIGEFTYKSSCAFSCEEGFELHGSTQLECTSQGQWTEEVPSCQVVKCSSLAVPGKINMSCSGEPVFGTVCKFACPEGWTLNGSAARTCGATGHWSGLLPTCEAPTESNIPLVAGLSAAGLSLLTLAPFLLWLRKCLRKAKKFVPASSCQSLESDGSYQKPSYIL
Tumor necrosis factor (Homo sapiens), sequence (P01375 whole entry, looked up): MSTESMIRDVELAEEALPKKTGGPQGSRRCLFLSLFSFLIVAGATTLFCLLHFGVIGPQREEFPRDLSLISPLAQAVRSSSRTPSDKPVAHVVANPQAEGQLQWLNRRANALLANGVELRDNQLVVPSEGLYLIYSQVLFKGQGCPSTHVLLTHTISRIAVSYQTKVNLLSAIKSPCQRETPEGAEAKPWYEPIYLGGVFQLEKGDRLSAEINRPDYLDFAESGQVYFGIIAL

CCCCCCCCC(=O)NCc1ccc(O)c(OC)c1
active: [8] 0.1 µM | [10] 12.8 µM
inactive: [1] | [2] | [3] | CD40, CD40 (gene 958) [4] | [5] | [6] | [7] | [9] | [11] | [12] | [13] | [14] | CD38, CD38 (gene 952) | CD40, CD40 (gene 958) [15] | CD69, CD69 (gene 969) | [16] | [17] | [18]

O=C(O)C(F)(F)C(F)(F)C(F)(F)C(F)(F)C(F)(F)C(F)(F)C(F)(F)C(F)(F)C(F)(F)C(F)(F)F
inactive: CD40, CD40 (gene 958) [4] | [5] | [6] | [7] | [8] | [9] | [10] | [11] | [12] | [14] | CD38, CD38 (gene 952) | CD69, CD69 (gene 969) | [16] | [18]
active: [1] 7.51 µM and 4.5 µM and 4.55 µM | [2] 6.03 µM and 3.85 µM and 4.19 µM | [3] 9.7 µM and 5.47 µM and 5.16 µM | CD40, CD40 (gene 958) [4] 29.5 µM | [6] 33.8 µM and 2.03 µM | [7] 34.8 µM | [8] 29.6 µM | [9] 30.2 µM | [10] 22.3 µM | [11] 31.4 µM | [12] 30.2 µM | [13] 31.4 µM and 4.39 µM and 4.42 µM | [14] 29.6 µM | CD38, CD38 (gene 952) 37.4 µM | CD40, CD40 (gene 958) [15] 29.2 µM and 5.41 µM and 5.27 µM | CD69, CD69 (gene 969) 30.5 µM | [16] 35.1 µM | [18] 34.9 µM

From PubChem BioAssay (EPA / NIEHS)
